Among all 53,000 sequences or so, about 3,700 (7%) were called active. The entries come from a sample that favours actives as a whole. Values without a mark were called inactive.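 The calls were made as follows: active = gene knockdowns whose robust z-score for IL-1 alpha signal is at least 2 or at most -2, so actives lie on both sides; inactive = the rest.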

The nature of the assay: Components of the Cytosolic LPS Sensing Pathway: Gene Identification via Genome-wide siRNA Screen.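 Also: robust z of the log signal after scaling to non-targeting control siRNA wells of the plate.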 The settings on record: RAW264.7 macrophages, IL-1a HTRF, actives lie on both sides, screened at 100 nM (by protocol), cells primed 5 h with Pam3CSK4 first. In a few lines:
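Three distinct siRNAs per gene were tested singly at 100 nM in RAW264.7 macrophages. Following Pam3CSK4 priming and 24 hour LipidA transfection, IL-1a secretion was read by HTRF.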
With GCACAAUAAUAAUGACACUTT against AI597479, the z-score was 2.76 (active).

Take GGUUACCUCCACCAGAUCATT against Avpi1: the z-score was -0.326.

With GGAAAAGAGAAGAAGGCACTT against Taf6, the z-score is 0.654.

For the sequence GCAGUUCAAGUCUUGAAUATT against Olfr934, the z-score is -1.09.

As to CCUGGGUUGGAUAAAACUUTT against 6030458C11Rik, the z-score is -0.0611.

Turning to GAAGCAGGCCUGGGAUCUUTT against Vmn1r41, the z-score was 2.01 (active).

In the case of GAAAUGAGUCCUUGAAAAGTT against Olfr127, the z-score is -0.0661.

For the sequence GCACCUAGAUUGAUCAUAGTT against Olfr1183, the z-score was -0.894.

As to GGUCAUGAAUUACUAUUCCTT against Cyth2, the z-score was 1.02.

Consider GGACACAGCAAGAAGAUACTT against Wfdc12, for which the z-score was -1.79.

On to GCUUAUAACAGUUGAUGAGTT against Ndufs4, for which the z-score was -0.54.

With GCUAAUUCCAAGAAAGAAGTT against Lifr, the z-score was -0.326.

For the sequence CCAUAAACUAUGAGUUUUGTT against Elovl7, the z-score is 2.4 (active).

For the sequence GCAGGUUCAGGCAGUAAUUTT against Kpna4, the z-score was 3.78 (active).

As for GCCUAAGAACGAUGACACUTT against Surf2, the z-score is 0.179.

For the sequence GCAUCUCUCUAAUAGCCUUTT against Nop16, the z-score was 1.24.

With GGCUUACAGUUCCAUAUGGTT against Olfr401, the z-score is -1.11.

For the sequence GGACUAUAGAUCCUAAGUCTT against Kcnab2, the z-score is -0.246.

In the case of GCUACUAAACAGGGUGUGATT against Gpsm3, the z-score was -2.42 (active).

In the case of GGCAAGAUCUUCAAGUGAATT against Eef1g, the z-score is -0.809.

In the case of GAACACAAAUCUAGUAGACTT against Olfr1109, the z-score was 0.278.

For the sequence GCCAAUAGCUCCAGCUUGATT against Olfr668, the z-score was 0.534.

As for GGUAACUUCCCAGGAGGGATT against Bcl9, the z-score was 0.549.

On to GGCUCAUAUUUCCAUCAGATT against Tchhl1, for which the z-score is -1.13.

As to GGAAGAAAACGCAACUAUATT against Atp1b3, the z-score is 0.246.

In the case of CCACUGUGAGACACAUAAGTT against Muc4, the z-score is -3.25 (active).

In the case of CCUCCUGACUACAAGAACUTT against Utp14a, the z-score is 0.911.

GCUAAGUACGUUCAUGGCATT against Gba: the z-score was 0.571.

Consider GGUCCCAUAUACCAGAUCUTT against Slc3a1, for which the z-score was 1.63.

For the sequence GGUGACCACUUUUAUCUGATT against Olah, the z-score is 0.601.

Turning to GGCUGAGGUUCGAGUGUAUTT against Rps6ka4, the z-score was 3.51 (active).

In the case of GGGCAGCUCAUGUCCUAUATT against Scfd2, the z-score is -0.421.

As for CCCAAAUAACAGAGAAAUGTT against St8sia6, the z-score was 0.818.

On to GGACUCUUUUGGACCUAAGTT against Hilpda, for which the z-score is -1.24.

Turning to “GCUCGUUGCAUAAAAAGAGTT against Creg2”, the z-score is -0.286.

On to CCGAGGAGAACACUUGUAGTT against Opn4, for which the z-score was -2.54 (active).

Turning to GCUUUUGCUACAAGUGUAUTT against Cop1, the z-score is -0.593.

Turning to GGUGGUCUUCAAGUCUGACTT against Cdcp2, the z-score was 1.95.

Take GAUGGACAGAAAUCAGGAGTT against Arap1: the z-score was 0.208.

For GGAACAUCAUCCACUGGAATT against Crhr1, the z-score was 6 (active).

For the sequence GCAAAUAGGGAGGUUCCUGTT against Ypel1, the z-score is 1.47.

As for GGUAAAAUACUACCUGAGATT against Abca15, the z-score was -0.0103.

For the sequence GGAUAUGCAGUGGAACUAUTT against Heph, the z-score is -2.13 (active).

With GGACAGAGCGUGCACUAGATT against Slc66a1, the z-score is -1.32.

For GGAAUGAAAAACCUACAUGTT against Cxcl13, the z-score is 0.453.

Regarding GCUUUCUGGGUAACAUAGGTT against Ubqln3, the z-score is -1.46.

Regarding GGCAAGCCAGAGAAACUGATT against Rbm42, the z-score was 6.18 (active).

Regarding “GGACCAUGCUCCCUACUUATT against Prss37”, the z-score was 0.386.

For GGAGAAGAAAAAGAUUAUCTT against Atp6v1d, the z-score is 1.07.

As to GGUCAUAAGAAGCUCAAGATT against Serpinb9d, the z-score is 0.268.

Turning to GGGUGCGGAAAUUCAUUAATT against Mpv17l2, the z-score is 0.803.

Consider GGAGAGUGACAUCAUCGUATT against Obsl1, for which the z-score is -0.0139.

Consider CCGGACCAUCUUCGACAGUTT against Pmepa1, for which the z-score was -0.783.

In the case of CCAGGUGAAUUAAUAGUCUTT against Stk4, the z-score is 0.93.

As to CCUGCUAAGUGAAUUUGUGTT against Cmpk1, the z-score is 2.18 (active).

On to GGAAGAUGUUAAGAGUUACTT against Slc1a3, for which the z-score was -0.865.

On to CCAGUAAAAAUUGAAGGCUTT against Capza2, for which the z-score is 0.565.

Regarding CGUUAGUCUGUGAAUGCACTT against Emc10, the z-score is -0.442.

Regarding GGCUUCUGAUCUUACCUGGTT against Smim12, the z-score was 0.683.

As to GCAUUGUGAGACUAACGUGTT against Dusp7, the z-score was 1.08.

For GGAUCUGAAGAUGAUGAACTT against Ces2e, the z-score is 0.0623.

In the case of GGAGGCCUUGUACUUACACTT against Rspo1, the z-score was 1.26.

CCUAGACAAUACUUGCCUGTT against Gpr180: the z-score is 0.873.

For the sequence GCUUUUCCGCUUCUACCGGTT against Nrp, the z-score was -0.505.

Regarding GCUAUAUGUACCCUAGCCATT against H2aj, the z-score was 2.26 (active).

For GGGUGAGUGUCGGAACUUUTT against Sema6b, the z-score is -0.157.

With GGGCACAAAGAUAUGAAUATT against Lgals3bp, the z-score is 0.147.

Consider GCACAAGCGUGGAACACAUTT against Dctn2, for which the z-score was 0.702.

The values above are taken from PubChem BioAssay AID1508600 (Functional Genomics Laboratory (NCATS/FGL), 2020).
